Our source for the growth values is PubChem BioAssay (NCI).

The panel holds about 83,000 compounds, 20% with a hit somewhere; the sample as a whole holds those more often.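 Single-concentration screen, 48 h exposure, 96-well plates. Endpoint: percent growth. Below 10 = active.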 Unmarked numbers belong to inactive results. The source made the active and inactive calls.

Holding throughout (assay): NCI-60 one-dose screen, 48 h (100 = growth as untreated, 0 = no growth, -100 = all killed)
Holding throughout (conditions): 10 µM unless noted

Assay [1] deals with NCI-H23 lung.
The test system of assay [2] is NCI-H226 lung.
For assay [3], the system named is NCI-H322M lung.
The test system of assay [4] is NCI-H460 lung.
Assay [5] concerns HOP-92 NSCLC.
Assay [6] deals with NCI-H522 lung.
Assay [7] deals with A549/ATCC NSCLC.
Assay [8] deals with 786-0 renal.
For assay [9], the system named is COLO 205 colon.
Assay [10] deals with DU-145 prostate.
In assay [11] the test system is K-562 leukemia.
The subject of assay [12] is MALME-3M melanoma.
Assay [13] relates to MDA-MB-231 breast.
The test system of assay [14] is RXF 393 renal.
Assay [15] has as its system SF-268 CNS.
The test system of assay [16] is SF-295 CNS.
In assay [17] the test system is SF-539 CNS.
For assay [18], the system named is M14 melanoma.
Assay [19] deals with UACC-257 melanoma.
Assay [20] relates to HOP-62 NSCLC.

As for `Cn1c(=O)c2c(ncn2CC(=O)Nc2ccc(S(N)(=O)=O)cc2)n(C)c1=O`, the growth in assay [1] was 104%; in assay [2], 105%; in [3] it was 107%; in assay [4], 108%; in assay [5], 90.1%; in assay [6], 86.7%. The growth was 88.3% in assay [7]; 94.9% in assay [8]; 105% in assay [9]; 107% in assay [10]; 97.4% in [11]; 118% in assay [12]. Moreover, the growth in [13] is 105%; in assay [14], 106%; in assay [15], 101%; in assay [16], 103%; in assay [17], 96.3%; in [18] it was 97.1%.
In the case of `Nc1nc(N)c2nc3c(nc2n1)CCCCCCCCCC3`, the growth is 37.1% in assay [1]; 102% in [2]; 59.1% in assay [3]; 14.3% in assay [4]; 79.7% in assay [5]; 53.8% in [6]. In addition, the growth in [7] is 20.4%; in assay [8], 31.9%; in assay [9] it was 54.1%; in [10], 53.6%; in assay [11], 29.1%; in [12] it was 79.1%. Further, the growth in assay [13] was 84.9%; in assay [14] it was 80%; in assay [15] it was 42.1%; in assay [17] it was 59.6%; in assay [19], 55.5%; in [18] it was 33.1%.
`C=C1C(=O)O[C@H]2[C@H]1CC/C(COC(=O)NCc1cc3ccccc3[nH]1)=C\CC[C@@]1(C)O[C@@H]21`: the growth in [1] is 35.8%; in assay [2] it was 64.5%; in assay [3], 88.3%; in [4] it was 55.3%; in [5], -14.3% (active); in [6], -84.4% (active). For the same compound, the growth in assay [7] is 77.4%; in assay [8], -84.5% (active); in [9], -52.2% (active); in assay [10], 1.16% (active); in [11], -5.26% (active); in assay [12], -59.4% (active). The growth in assay [13] was -42.5% (active); in assay [14], -86.2% (active); in [15], 59.3%; in assay [16], 90.1%; in [17], -46.2% (active); in assay [19] it was 46.2%. For the same compound, in [18], the growth was -27.9% (active).
Consider `O=C(Nc1ccc(/C=C2\SC(=O)N(Cc3ccc(OC(F)(F)F)cc3)C2=O)cc1)c1ccc(Cl)c([N+](=O)[O-])c1`, for which the growth in assay [1] was 80.8%; in assay [2], 83.4%; in assay [3], 42.7%; in assay [4], 94.6%; in assay [5], 86.4%; in assay [6], 83%. Further, the growth in assay [7] is 85%; in assay [8] it was 99.6%; in assay [9], 55.1%; in assay [10], 72.7%; in [11], 46.4%; in assay [12] it was 98.4%. In addition, the growth in assay [13] is 53.2%; in assay [14], 83.5%; in assay [15], 62.7%; in assay [16], 96.1%; in assay [17], 77.2%; in [19], 80.1%. The growth in assay [18] was 104%.
Take `O=C(NC1=CC(=O)c2ccccc2C1=O)c1ccccc1`: the growth is 18.7% in [1]; 37.3% in assay [2]; 57.9% in assay [3]; 10.2% in assay [4]; -84.1% (active) in assay [5]; -48.8% (active) in [6]. The growth in assay [7] was 23.8%; in [8], 39.9%; in assay [9], 48%; in [10], 63.4%; in assay [11] it was -0.828% (active); in assay [13], 16.9%. Moreover, the growth in assay [14] is 35.3%; in [15], 39.3%; in [16], 4.13% (active); in [17] it was 10.5%; in assay [19] it was -4.63% (active); in assay [18], 33.9%.
As for `C=C(C)[C@@H]1CC[C@]2(/C=N/Nc3ccncc3)CC[C@]3(C)[C@H](CC[C@@H]4[C@@]5(C)CCCNC(C)(C)[C@@H]5CC[C@]43C)[C@@H]12`, the growth in assay [1] is 85.9%; in assay [2] it was 87.7%; in assay [3] it was 102%; in [4], 86.6%; in assay [5], 55.6%; in assay [6] it was 94.8%. For the same compound, the growth in assay [7] is 78%; in assay [8], 99.8%; in [9], 42.2%; in assay [10], 95.7%; in assay [11], 7.55% (active); in assay [12], 80.3%. The growth in assay [13] was 101%; in assay [14], 96.3%; in assay [15], 97.2%; in assay [16] it was 99.1%; in assay [17] it was 88.7%; in [19] it was 94.7%. In assay [18], the growth was 79.4%.
For the compound `O=C(O)/C(=C/c1ccc(O)cc1)c1ccccc1`, the growth in assay [1] is 93.9%; in [2] it was 100%; in [3] it was 100%; in [4] it was 108%; in assay [5], 83.1%; in [6], 95%. Besides, the growth was 93% in assay [7]; 92.2% in [8]; 120% in assay [9]; 97.9% in assay [10]; 104% in assay [11]; 94.5% in assay [12]. The growth in assay [13] was 103%; in assay [14] it was 70.6%; in assay [15], 95.8%; in assay [16], 105%; in assay [17] it was 122%; in assay [19], 90.3%. In addition, in [18], the growth is 97.5%.
Take `O=C(c1ccccc1)C(CN1CCOCC1)c1ccccc1` (stereo not drawn): the growth in assay [1] was 65.3%; in assay [2], 40.1%; in [20], 81%; in assay [4], 79.4%; in assay [5], 40.5%; in assay [6], -51.3% (active). The growth was 95.3% in assay [7]; 31% in [8]; 25.5% in [9]; 28.9% in assay [10]; 7.04% (active) in [11]; -3.82% (active) in assay [12]. Also, the growth in [13] was 33.2%; in assay [14], 25.9%; in assay [15], 27%; in [17] it was 37.3%; in assay [19], 51.5%; in assay [18], 27.8%.
